Screening data from PubChem BioAssay.
Sampled rows, rich in hits. Any-hit rate of the full collection: about 1.8%.
EWS-Fli inh: blocks EWS/Fli oncoprotein-driven transcription. A673 NR0B1-luciferase reporter, viability-normalised. inhibition, % at 12.6 µM. actives 0.67% (n = 350,000);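 active = mean inhibition of at least 50% after viability correction, with every replicate also passing that limit; inconclusive = mean reaches 50% but only one of two replicates passes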;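 note: firefly luciferase signal divided by Alamar Blue viability fluorescence both relative to DMSO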
LGR2 inh: Drosophila LGR2 receptor signaling inhibition; HEK293 LGR2, CRE-luciferase, bursicon-stimulated, 4 h; inhibition, % at 9.99 µM; actives 0.35% (n = 380,000); AID 720647;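 active = drop in luminescence signal, shown as inhibition above about 50% in the replicate tests, limit read from the data, passing the limit was not always enough; inconclusive = probably only some replicates passing the limit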;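 note: agonist challenge used bursicon conditioned medium at about half maximal strength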
CFTR F508del cor: correctors of CFTR F508del function in bronchial epithelial cells; CFBE cells, YFP halide quenching; stimulated with forskolin plus potentiator P3; % fluorescence drop versus neutral controls; activity (quench increase), % at 7.58 µM; actives 0.36% (n = 350,000);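 active = mean added fluorescence quench of at least 8% versus neutral control, with both replicates also reaching 8%; inconclusive = only one of the mean or replicate conditions met; inactive = mean below 8% and not both replicates reaching 8%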;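 note: cells transiently co-express mutant CFTR-F508del with the halide-sensitive YFP; corrector assay measuring rescue of mutant channel to the surface after 24 h compound exposure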
PAX8 inh HTS: inhibitors of PAX8 transcriptional activity in RMG-I cells; RMG-I TPO-luciferase reporter, SteadyGlo, 24 h; inhibition, % at 12.6 µM; actives 1.2% (n = 360,000); AID 652154;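 active = mean replicate inhibition at least 60% with every replicate also reaching 60%; inconclusive = only one of the two criteria is met; inactive = mean below 60% and not all replicates reaching 60%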;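 note: luciferase light reporting Pax8 driven TPO promoter activity; plate controls were median of neutral control wells for no effect and mitoxantrone controls for full effect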
* = called active by the depositor.

How did O=C(NN=Cc1ccccc1O)c1cccc([N+](=O)[O-])c1 do in these assays?
EWS-Fli inh: 0; LGR2 inh: -22; CFTR F508del cor: 11*; PAX8 inh HTS: 32

How did Cn1c(N)c(C(=O)CSc2nc(N)cc(=O)[nH]2)c(=O)n(C)c1=O do in these assays?
PAX8 inh HTS: 22

What do the screens show for `Nc1cc(=O)[nH]c(SCC(=O)Nc2cccc(S(=O)(=O)N3CCCCCC3)c2)n1`?
EWS-Fli inh: 3; LGR2 inh: -21; CFTR F508del cor: 8; PAX8 inh HTS: 5

What do the screens show for `Cc1ccc(NC(=O)c2nc[nH]c2C(=O)NCCCCNC(=O)c2[nH]cnc2C(=O)Nc2ccc(C)cc2)cc1`?
EWS-Fli inh: 18; LGR2 inh: 2; CFTR F508del cor: 5; PAX8 inh HTS: 80*

How did Cc1nc(SCC(=O)O)c(C#N)c2c1CCCC2 do in these assays?
EWS-Fli inh: 18; LGR2 inh: 9; CFTR F508del cor: 0; PAX8 inh HTS: 8

How did NC(=O)[C@H]1CC2(CC(c3cccc(NC(=O)COc4ccc(Cl)cc4)c3)=NO2)CN1C(=O)CC(c1ccccc1)c1ccccc1 (some centres not stated) do in these assays?
EWS-Fli inh: -1; LGR2 inh: 5; CFTR F508del cor: 0; PAX8 inh HTS: 47

Results for Cc1c(O)ccc2c(CN3CCN(Cc4ccccc4)CC3)cc(=O)oc12 ?
EWS-Fli inh: -9; LGR2 inh: 14; CFTR F508del cor: -1; PAX8 inh HTS: 0

What do the screens show for `CC(C)CC#Cc1ccc2c(c1)O[C@@H](CN(C)Cc1ccc3c(c1)OCO3)[C@@H](C)CN([C@@H](C)CO)S2(=O)=O`?
EWS-Fli inh: 58*; LGR2 inh: -16; CFTR F508del cor: 4

Results for COc1ccccc1Nc1ncc(C(=O)Nc2ccc(OC)c(OC)c2)c2ccccc12 ?
LGR2 inh: -3

What do the screens show for `CC(C)(C)CC(C)(C)c1ccc(OCCOCC[N+](C)(C)Cc2ccccc2)cc1`?
EWS-Fli inh: 25; LGR2 inh: 36; CFTR F508del cor: 0; PAX8 inh HTS: 78*

Results for C[C@@H]1CCCCO[C@H](CN(C)C(=O)NC2CCCCC2)[C@@H](C)CN([C@H](C)CO)C(=O)c2cc(NS(=O)(=O)c3ccc(Cl)cc3)ccc2O1 ?
EWS-Fli inh: -20; LGR2 inh: 10; CFTR F508del cor: 1; PAX8 inh HTS: -12

Results for COc1ccc(C(C(=O)NC2CCCCC2)N(C(=O)CCl)c2ccc(C)cc2)cc1 (configuration not stated) ?
EWS-Fli inh: 48; PAX8 inh HTS: 111*

Results for C[C@H]1CCCCO[C@@H](CN(C)S(=O)(=O)c2ccc(F)cc2)[C@@H](C)CN([C@@H](C)CO)C(=O)c2cc(NC(=O)NC3CCCCC3)ccc2O1 ?
EWS-Fli inh: 8; LGR2 inh: 4; CFTR F508del cor: -5; PAX8 inh HTS: 66*

What do the screens show for `CN1c2ccc(-c3ccccc3)cc2[C@@H]2[C@@H](CCN2C(=O)NC2CCCCC2)[C@@H]1CO`?
EWS-Fli inh: 4; LGR2 inh: 14; CFTR F508del cor: 0; PAX8 inh HTS: 81*

Results for COc1ccc(N(C(=O)CCl)C(C(=O)NCCc2ccccc2)c2cccs2)cc1Cl (configuration not stated) ?
EWS-Fli inh: 68*; LGR2 inh: 22; PAX8 inh HTS: 104*

Results for N#C[C@H]1[C@H](c2ccc(C3=CCCCC3)cc2)[C@@H](CO)N1C(=O)Cc1ccncc1 ?
EWS-Fli inh: 4; LGR2 inh: 10; CFTR F508del cor: 1; PAX8 inh HTS: 2

What do the screens show for `C[C@@H]1CCCCO[C@H](CN(C)S(=O)(=O)c2ccc(Cl)cc2)[C@H](C)CN([C@@H](C)CO)C(=O)c2cc(NC(=O)Nc3ccc(F)cc3)ccc2O1`?
EWS-Fli inh: 5; LGR2 inh: 2; CFTR F508del cor: 1; PAX8 inh HTS: 70*

What do the screens show for `COCC(=O)N1CCCC(C(=O)c2ccc(-c3ccccc3)c(F)c2)C1` (configuration not stated)?
EWS-Fli inh: -9; LGR2 inh: -8; CFTR F508del cor: 1; PAX8 inh HTS: -4

How did CCOc1ccc(S(=O)(=O)N2CCC(C(=O)Nc3ccc(C)c(S(=O)(=O)N4CCOCC4)c3)CC2)cc1 do in these assays?
EWS-Fli inh: 16; LGR2 inh: -16; CFTR F508del cor: 0; PAX8 inh HTS: 24

What do the screens show for `COc1ccccc1C#Cc1ccc2c(c1)O[C@H](CN(C)Cc1ccncc1)[C@@H](C)CN([C@@H](C)CO)S2(=O)=O`?
EWS-Fli inh: 14; LGR2 inh: 29; CFTR F508del cor: 3; PAX8 inh HTS: 93*

What do the screens show for `COc1ccc(-n2c(C)cc(C(=O)CCl)c2C)cc1`?
EWS-Fli inh: 61*; LGR2 inh: 11; CFTR F508del cor: -4; PAX8 inh HTS: 1

How did COc1ccc(NC(=O)C(=O)NCC2CCCN2S(=O)(=O)c2ccc(C)cc2)cc1 (configuration not stated) do in these assays?
EWS-Fli inh: 56*; LGR2 inh: -11; CFTR F508del cor: -9; PAX8 inh HTS: 104*

Results for COc1ccc(S(=O)(=O)N(C)C[C@@H]2OCCCC[C@H](C)Oc3ccc(NC(=O)Nc4ccc(F)cc4)cc3C(=O)N([C@H](C)CO)C[C@H]2C)cc1 ?
EWS-Fli inh: 19; LGR2 inh: 17; CFTR F508del cor: 0; PAX8 inh HTS: 67*

How did C[C@@H]1CCCCO[C@H](CN(C)S(=O)(=O)c2cccs2)[C@H](C)CN([C@@H](C)CO)C(=O)c2cc(NC(=O)CCC(F)(F)F)ccc2O1 do in these assays?
EWS-Fli inh: 2; LGR2 inh: -7; CFTR F508del cor: 1; PAX8 inh HTS: 110*

How did Cc1cc(C)c2c(c1)/C(=N/NC(=O)c1cc(C)oc1C)CCC2 do in these assays?
EWS-Fli inh: -2; LGR2 inh: 0; CFTR F508del cor: 1; PAX8 inh HTS: 99*

How did CN(C)c1cccc(N(C)C)c1CNC(=O)NC(=O)c1c(F)cccc1F do in these assays?
EWS-Fli inh: -2; LGR2 inh: 14; CFTR F508del cor: 0; PAX8 inh HTS: 11

Results for Cc1ccccc1S(=O)(=O)N1CC(=O)N2[C@H](CO)[C@H](c3ccc(C#CCC(C)C)cc3)[C@H]2C1 ?
EWS-Fli inh: -1; LGR2 inh: 11; CFTR F508del cor: 7; PAX8 inh HTS: 66*

Results for C[C@@H]1CCCCO[C@@H](CN(C)CC2CC2)[C@H](C)CN([C@@H](C)CO)C(=O)c2cc(NC(=O)Nc3ccc(C(F)(F)F)cc3)ccc2O1 ?
EWS-Fli inh: 6; LGR2 inh: 9; CFTR F508del cor: -2; PAX8 inh HTS: 23

How did CCCCCCCCC(c1nc2ccccc2[nH]1)N1CCN=C1c1cc2ccccc2[nH]1 (configuration not stated) do in these assays?
EWS-Fli inh: 38; LGR2 inh: 80*; CFTR F508del cor: -3; PAX8 inh HTS: 27

Results for Cc1noc(C)c1S(=O)(=O)Nc1ccc2c(c1)C(=O)N([C@H](C)CO)C[C@H](C)[C@@H](CN(C)Cc1ccc(C(F)(F)F)cc1)OCCCC[C@H](C)O2 ?
LGR2 inh: 24; CFTR F508del cor: 2; PAX8 inh HTS: 72*

How did O=C(NCc1ccc(F)cc1)c1cnc(-c2ccccn2)nc1C(F)(F)F do in these assays?
PAX8 inh HTS: -10

Results for C[C@@H]1CN([C@H](C)CO)C(=O)Cc2cc(NC(=O)Nc3ccccc3)ccc2O[C@@H]1CN(C)Cc1ccc(-c2ccccc2)cc1 ?
EWS-Fli inh: -6; LGR2 inh: -13; CFTR F508del cor: -4; PAX8 inh HTS: 11
